# BAZ2B inh = blocks human BAZ2B; Q9UIF8; Potency, µM (top dose mostly 114 µM), for inactives: at the highest dose activity change, negative = inhibition, actives largely listed as inhibitors; 360,000 tested, 4.4% active; AlphaScreen BAZ2B-H3K14Ac peptide displacement; also: % is scaled to controls: 0 for no effect and ±100 for the full control effect; nearly all actives have a fitted effect of over 60% in size
#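 BAZ2B 50 nM plus b-H3(5-23)K14Ac 50 nM, PBS pH 7.4/0.01% Tween-20, 30 min RT; compound added (max 110 uM), 30 min RT; streptavidin donor/Ni-chelate acceptor beads 10 ug/mL final, 20 min dark; AlphaScreen read.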
# HP1b binding inh = HP1-beta chromodomain-methylated histone interaction inhibition; P83916; AlphaScreen HP1-beta / biotin-H3K9me3 peptide binding; Potency, µM (titrated, usually from 114 µM), for inactives: at the top dose activity change, negative = inhibition, hits mostly inhibitors; 390,000 tested, 0.56% active; AID 540317; also: nearly all actives have a fitted effect of over 70% in size
#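 HP1-beta protein (50 nM final) preincubated 30 min at room temperature with biotinylated H3(1-18)K9me3 peptide (50 nM) in PBS pH 7.4, 0.01% Tween-20, then compound added for 30 min. AlphaScreen streptavidin donor/nickel chelate acceptor beads (10 ug/mL final), 30 min dark, luminescence read.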
# L3MBTL1 block = inhibitors of human L3MBTL1; AlphaScreen L3MBTL1–H3K9me1 peptide binding; Potency, µM (titrated, usually from 57.1 µM), for the others: top-dose activity, negative = inhibition, most hits filed as inhibitors; Q9Y468; 230,000 tested, 0.66% active; also: % is scaled to controls: 0 for no effect and ±100 for the full control effect; nearly all actives have a fitted effect of over 60% in size
#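 Read-out is AlphaScreen signal from streptavidin donor and nickel chelate acceptor beads (10 ug/mL final each) bridging L3MBTL1 (50 nM) and biotinylated K9-monomethylated H3(1-15) peptide (75 nM), after 30 min compound exposure at room temperature.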
# G9a inh = G9a (human) methyltransferase inhibition; Q96KQ7; G9a H3K9 monomethylation, AlphaScreen, 2 h; Potency, µM (series often up to 102 µM), for the others: at the top dose activity, negative = inhibition, actives largely listed as inhibitors; 350,000 tested, 8.8% active; AID 504332; also: % is scaled to controls: 0 for no effect and ±100 for the full control effect; nearly all actives have a fitted effect of over 75% in size
#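 Step 1: enzyme (final 20 nM) with compound, 15 min RT. Step 2: substrate peptide 500 nM and SAM 20 uM, 2 h RT. Step 3: anti-H3K9me1 antibody and AlphaScreen beads, 10 min, then plate read.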
# JMJD2A Tudor inh = inhibitors of human JMJD2A Tudor domain; 390,000 tested, 4.4% active; O75164; Potency, µM (doses to about 114 µM), without a hit: at the top dose activity change, negative = inhibition, most hits filed as inhibitors; AlphaScreen JMJD2A-Tudor / H3K4me3 peptide binding; AID 504339; also: % is scaled to controls: 0 for no effect and ±100 for the full control effect; nearly all actives have a fitted effect of over 50% in size
# Target sequence (O75164 whole entry, looked up, the tested form may be a part): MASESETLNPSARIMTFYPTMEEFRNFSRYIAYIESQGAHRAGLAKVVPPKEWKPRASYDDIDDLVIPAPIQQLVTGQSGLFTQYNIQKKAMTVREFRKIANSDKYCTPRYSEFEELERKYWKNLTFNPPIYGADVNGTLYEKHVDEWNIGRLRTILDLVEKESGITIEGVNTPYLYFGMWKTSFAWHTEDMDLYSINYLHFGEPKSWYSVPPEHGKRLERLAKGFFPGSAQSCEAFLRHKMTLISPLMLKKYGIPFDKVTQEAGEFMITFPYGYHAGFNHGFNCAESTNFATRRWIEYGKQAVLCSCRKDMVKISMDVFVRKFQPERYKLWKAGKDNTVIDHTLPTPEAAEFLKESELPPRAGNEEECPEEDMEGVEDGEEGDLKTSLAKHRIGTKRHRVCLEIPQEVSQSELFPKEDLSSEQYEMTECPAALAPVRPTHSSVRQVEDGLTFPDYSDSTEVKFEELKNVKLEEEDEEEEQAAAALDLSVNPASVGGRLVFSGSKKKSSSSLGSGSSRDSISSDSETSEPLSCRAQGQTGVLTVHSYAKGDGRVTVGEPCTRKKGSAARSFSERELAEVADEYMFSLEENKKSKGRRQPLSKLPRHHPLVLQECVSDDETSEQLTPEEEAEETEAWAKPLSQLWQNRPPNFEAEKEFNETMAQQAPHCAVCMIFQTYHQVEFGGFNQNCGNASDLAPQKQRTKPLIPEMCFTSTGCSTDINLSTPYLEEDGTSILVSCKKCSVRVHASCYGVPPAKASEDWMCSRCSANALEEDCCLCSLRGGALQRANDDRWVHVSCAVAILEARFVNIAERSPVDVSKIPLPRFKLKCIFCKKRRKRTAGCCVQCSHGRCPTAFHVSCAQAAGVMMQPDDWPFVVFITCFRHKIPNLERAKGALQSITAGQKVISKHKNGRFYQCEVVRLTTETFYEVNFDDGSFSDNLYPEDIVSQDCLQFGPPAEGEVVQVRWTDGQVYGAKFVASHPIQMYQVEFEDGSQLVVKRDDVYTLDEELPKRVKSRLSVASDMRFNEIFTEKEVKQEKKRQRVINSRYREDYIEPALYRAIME
# Sfp inh = Sfp phosphopantetheinyl transferase inhibition. Q9F4F7. Biochemical Sfp PPTase activity, qHTS. Potency, µM, for inactives: largest response in the series, negative = inhibition, usual class: inhibitors. 310,000 tested, 3.5% active;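 also: the enzyme is Sfp with the accession as filed and its product quenches rhodamine fluorescence; 0% = enzyme reaction without inhibitor and -100% = no enzyme wells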
#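 Step 1, compound plus 15 nM Sfp-PPTase, 15 min, room temperature. Step 2, add rhodamine-CoA (5 uM) and BHQ-2-YbbR (12.5 uM). Step 3, read 525/598 nm fluorescence at 0 and 30 min.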
# The depositor's hits bear a star; ? = inconclusive; · = no result given; [ ] = dose if it differs, or a comment. A selection: hits, their analogues and other compounds. The true share with any hit is near 12%. Calls follow the shape of the dose curve; as a rule, active = well fitted curve in the direction sought with a large enough effect; inconclusive = small, poorly fitted or top-dose-only effect, or another doubt; inactive = no such curve, though single readings can be large; an effect the other way counts as inactive or inconclusive. Potency is read from the fitted curve at half-maximal effect.
SMILES,BAZ2B inh,HP1b binding inh,L3MBTL1 block,G9a inh,JMJD2A Tudor inh,Sfp inh
O=C(O)c1cc(NN=C2CCN(Cc3ccccc3)CC2)ccc1Cl,15%,23%,-7%,·,-23%,-17%
Cc1ccc(NC(=O)c2ccc(NC(=O)N3CCSc4ncccc43)cc2)c(Cl)c1,-11%,3%,·,-32%[59 µM],-12%,·
CC(C)(C)OC(=O)N1CCC(c2c(C(=O)NCc3ccco3)cnn2-c2ccccc2Cl)CC1,-1%[57.1 µM],20%,·,?,-27%,·
Cc1ccc(NC(=O)c2nc(S(C)(=O)=O)ncc2N(Cc2ccccc2)Cc2ccco2)c(C)c1,-2%,37%,·,-1%[59 µM],-7%,·
CC(C)(C)C(=O)N1CCN(c2ccc([N+](=O)[O-])cc2-n2cccc2)CC1,?,-36%,·,-40%,-28%,1%
S=C(NC1CCCCC1)N1CCN(Cc2ccccc2)CC1,-4%,21%,-8%,6%[59 µM],-14%,4%
CC1CCN(c2nc3ccc(C(=O)NCc4ccccc4Cl)cc3s2)CC1,-2%,36%,·,14%[59 µM],4%,·
CCOC(=S)SCc1cn2cccc(C)c2n1,-20%,48%,·,32µM*,-6%,?
Cc1ccc(C2NC(=O)NC3=C2CCc2ccccc23)cc1 (stereo not given),-16%,23%,0%,10µM*,-16%,?
CN(CCCC[C@H](CNCc1ccc(-c2ccccc2)cc1)N1C[C@H](c2ccccc2)N(CCc2ccc(Cl)c(Cl)c2)C(=O)C1=O)Cc1ccc(-c2ccccc2)cc1,?,·,·,?,·,22µM*
Oc1ccc(N=Nc2ccc(Br)cc2)c(O)c1,25µM*,-9%,-28%,?,-34%,-8%
COc1cccc(Cn2c(=O)c(-c3cc(F)cc(F)c3)nc3cnc(N4CCNCC4)nc32)c1,·,·,·,4%[0.501 µM],·,?
CCOc1ccc(-c2nc(S(=O)(=O)c3ccccc3)c(N3CCC(C(N)=O)CC3)o2)cc1,?,?,·,·,71µM*,-9%
COc1ccc(N2CCN(C(=O)c3cc(-c4ccc(F)cc4)[nH]c3C)CC2)cc1,45µM*,?,·,45µM*,45µM*,11%
CCCn1c(C(C)NC(=O)c2ccccc2)n[nH]c1=S (stereo not given),4%,8%,51%,·,8.9µM*,-6%
COc1ccc(N2CCN(C(CNS(=O)(=O)c3cc(F)ccc3F)c3cccnc3)CC2)cc1 (stereo not given),-38%,-23%,·,45µM*,?,9%
C#CCOCCOCCOCCNc1nc(N2CCN(C(=O)CCCCCCCCCCNC(=O)[C@H]([C@@H](C)CC)n3cc(CCCCN=C(N)N)nn3)CC2)nc(N2CCN(C(=O)CCCCCCCCCCNC(=O)[C@H](CCCN=C(N)N)n3cc(C[C@@H](C)CC)nn3)CC2)n1,50µM*,·,-9%,2%[2.33 µM],·,·
O=C(Nc1nnc(SCc2cccnc2)s1)C1CC(=O)N(c2ccc(F)cc2)C1 (stereo not given),-24%,22%,·,40µM*,-23%,-21%
CC(C)CO/N=C1/C[C@@H](O)[C@@H](O)[C@@H]2[C@@H]3C(=O)N(C(C)(C)C)C(=O)[C@H]3CC[C@@H]12,·,·,·,·,·,1%
CC(=O)Oc1cc(OC(C)=O)c2c(c1)OC(c1ccc(OC(C)=O)c(OC(C)=O)c1)C(OC(C)=O)C2 (stereo not given),·,·,·,·,·,-6%
Cc1ccc(CNC(=O)c2ccc(CSCc3ccc(C)cc3)o2)cc1,29%,33%,·,10%[59 µM],32µM*,·
COc1ccc(CC(=O)N2CC(=O)Nc3ccc(F)cc3C2c2ccccc2)cc1 (stereo not given),0%,11%,·,-2%[59 µM],-25%,·
CCOC(=O)c1[nH]c2ccccc2c1N=CN(C)C,·,11%,·,·,-8%,·
COc1ccc(NC(=O)CC2C(=O)N(c3ccc(OC)cc3)C(=O)N2C2CCCCC2)cc1 (stereo not given),-11%,53%,·,?,-17%,·
COc1ccc(N2CCN(C(=O)c3cc4c(C)nc5ccccc5c4o3)CC2)cc1,7%,?,·,50µM*,56µM*,-17%
SMILES,BAZ2B inh,HP1b binding inh,L3MBTL1 block,G9a inh,JMJD2A Tudor inh,Sfp inh
Cc1sc(NC(=O)CCC(=O)O)c(C(N)=O)c1-c1ccccc1,-1%,?,5%,10µM*,?,35µM*
Cc1ccc(Nc2nc(N)c([N+](=O)[O-])c(NCc3ccccc3)n2)cc1,-12%,3%,-11%,4%,-14%,6%
COc1ccc(N(CC(=O)NCCc2ccc(C)cc2)S(=O)(=O)c2c(C)nn(C)c2C)cc1,·,31%,·,-3%[59 µM],-17%,·
COc1ccc(S(=O)(=O)c2cnc(SCC(=O)Nc3cc(F)ccc3C)[nH]c2=O)cc1Cl,?,-2%,·,-16%[59 µM],?,·
COc1ccc(OCC(=O)Nc2ccc3c(c2)nc(CCN2CCOCC2)n3C)cc1,0%,16%,3%,56µM*,-20%,14%
CCCCOc1cccc(C(=O)N(Cc2ccc(C)o2)c2ccccn2)c1,36%,22%,·,2%[59 µM],-7%,·
Cc1ccccc1CC(=O)N1CCN(C(=O)C2CCCO2)CC1 (stereo not given),-7%,26%,·,53%,-3%,4%
COc1ccc(C2NC(=O)NC3=C2CCc2ccccc23)cc1 (stereo not given),-4%,-1%,-3%,?,-6%,?
CCCCNC(=O)C(CC)n1c(SCc2cccc(F)c2)nc2ccncc21 (stereo not given),·,18%[57 µM],·,·,1%[57.1 µM],·
COc1ccc(S(=O)(=O)NCCSc2nnnn2-c2ccccc2)cc1OC,-24%,18%,·,-8%[59 µM],-1%,·
COc1ccccc1NC(=O)CN1CCSc2ccccc21,-1%,5%,·,?,-27%,-13%
Cc1ccc(NC(=O)CSc2nc3ccc(NC(=O)CCc4ccccc4)cc3s2)cc1,1%,51%,·,-4%[59 µM],6%,·
CCOc1cc(CNCc2ccccn2)cc(Cl)c1OCC,50µM*,19%,-9%,·,56µM*,3%
CCn1c(=O)cc(OCC(=O)N2CCN(c3ccc(C)cc3)C(C)C2)c2ccccc21 (stereo not given),?,-9%,·,6.3µM*,-35%,·
CC(C)c1onc(C(=O)NCCc2ccccc2)c1[N+](=O)[O-],4%,21%,·,50µM*,-16%,-4%
COc1nccnc1NS(=O)(=O)c1ccc(NC(=S)NC(=O)c2cccc(F)c2)cc1,?,-29%,-2%,?,?,3%
CC1CCN(C(=O)CSc2nnc(CN3CCOCC3)n2-c2ccccc2)CC1,-2%,31%,0%,-29%[12.7 µM],-1%,71µM*
